# Inconclusive results are not listed. Entries that show only a call come without a potency. Active and inactive are the calls of the source. The call rests on the fitted dose curve; in most records, active means well fitted curve in the direction sought with a large enough effect; inconclusive means small, poorly fitted or top-dose-only effect, or another doubt; inactive means no such curve, though single readings can be large; an effect the other way counts as inactive or inconclusive.
# What was measured:
# [1] = target: Voltage-gated inwardly rectifying potassium channel KCNH2 (Homo sapiens) (UniProt Q12809); experiment: qHTS Assay for Small Molecule Inhibitors of the Human hERG Channel Activity (AID 588834);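 further: lower thallium flux fluorescence means stronger hERG block; nearly all actives have a fitted effect of over 50% in size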
# In short: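 Step 1: BacMam hERG transduction of U2OS, 4 hrs RT. Step 2: overnight 37 °C, plate 2000 cells/well, 4 hr. Step 3: FluxOR load, compound 10 min, stimulate, read fluorescence.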
# [2] = target: Luciferin 4-monooxygenase (Photinus pyralis) (UniProt P08659); experiment: Biochemical firefly luciferase enzyme assay for NPC (AID 624030); further: nearly all actives have a fitted effect of over 70% in size
# In short: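 Purified P. pyralis luciferase at 10 nM in 50 mM Tris Acetate (final), luminescence read within 5 minutes of enzyme addition to compounds. Activity normalised to PTC124 versus DMSO; concentration-response curves classed by r2, magnitude and activity.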
# [3] = S16 Schwann cell viability assay (CellTiter-Glo assay) (AID 624031); further: nearly all actives have a fitted effect of over 70% in size
# In short: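 Native S16 Schwann cells (rat), serum-containing medium, overnight attachment then 24 h drug exposure at 37 °C/5% CO2. CellTiter-Glo ATP signal; normalized to cell-free and vehicle wells.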
# [4] = S16 Schwann cell PMP22 intronic element firefly luciferase assay (AID 624032); further: nearly all actives have a fitted effect of over 30% in size
# In short: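 Rat S16 Schwann cells stably carrying firefly luciferase driven by a PMP22 intronic element, in 10% FBS, treated 24 h at 37 C. ONE-Glo luminescence normalized to PTC124 control and DMSO (0%); curves classed by r2, magnitude and activity.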
# Potency means the concentration at half of the fitted maximal effect.
# Voltage-gated inwardly rectifying potassium channel KCNH2 (Homo sapiens), sequence (Q12809 whole entry, looked up): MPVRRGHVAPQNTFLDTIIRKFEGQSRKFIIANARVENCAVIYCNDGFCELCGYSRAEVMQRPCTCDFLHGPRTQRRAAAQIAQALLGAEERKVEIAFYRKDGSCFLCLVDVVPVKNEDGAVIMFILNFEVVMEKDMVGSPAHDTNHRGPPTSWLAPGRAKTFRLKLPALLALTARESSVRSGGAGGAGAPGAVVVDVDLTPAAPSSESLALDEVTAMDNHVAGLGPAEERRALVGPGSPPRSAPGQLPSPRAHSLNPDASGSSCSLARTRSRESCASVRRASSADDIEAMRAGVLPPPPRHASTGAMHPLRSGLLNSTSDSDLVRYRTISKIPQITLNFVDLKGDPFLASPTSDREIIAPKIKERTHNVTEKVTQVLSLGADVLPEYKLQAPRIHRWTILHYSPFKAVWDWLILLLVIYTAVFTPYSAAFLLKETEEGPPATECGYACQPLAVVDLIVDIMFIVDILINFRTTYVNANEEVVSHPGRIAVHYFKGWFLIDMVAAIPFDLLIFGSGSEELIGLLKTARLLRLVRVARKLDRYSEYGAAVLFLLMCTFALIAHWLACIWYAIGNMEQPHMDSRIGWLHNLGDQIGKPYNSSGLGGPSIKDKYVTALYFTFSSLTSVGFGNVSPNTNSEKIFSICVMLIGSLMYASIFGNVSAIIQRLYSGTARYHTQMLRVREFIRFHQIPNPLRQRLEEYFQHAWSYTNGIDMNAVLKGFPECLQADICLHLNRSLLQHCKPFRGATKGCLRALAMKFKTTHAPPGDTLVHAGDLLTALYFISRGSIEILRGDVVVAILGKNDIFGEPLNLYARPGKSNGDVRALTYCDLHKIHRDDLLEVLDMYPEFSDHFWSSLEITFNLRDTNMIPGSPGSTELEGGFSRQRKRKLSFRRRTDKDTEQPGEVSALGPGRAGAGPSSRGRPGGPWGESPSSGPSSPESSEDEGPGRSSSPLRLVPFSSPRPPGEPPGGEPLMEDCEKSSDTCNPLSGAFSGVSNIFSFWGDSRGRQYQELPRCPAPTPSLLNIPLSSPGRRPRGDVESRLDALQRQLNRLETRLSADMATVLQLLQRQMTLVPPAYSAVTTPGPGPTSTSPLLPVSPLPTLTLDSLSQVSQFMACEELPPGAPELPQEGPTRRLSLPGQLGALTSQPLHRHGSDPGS
# Luciferin 4-monooxygenase (Photinus pyralis), sequence (P08659 whole entry, looked up): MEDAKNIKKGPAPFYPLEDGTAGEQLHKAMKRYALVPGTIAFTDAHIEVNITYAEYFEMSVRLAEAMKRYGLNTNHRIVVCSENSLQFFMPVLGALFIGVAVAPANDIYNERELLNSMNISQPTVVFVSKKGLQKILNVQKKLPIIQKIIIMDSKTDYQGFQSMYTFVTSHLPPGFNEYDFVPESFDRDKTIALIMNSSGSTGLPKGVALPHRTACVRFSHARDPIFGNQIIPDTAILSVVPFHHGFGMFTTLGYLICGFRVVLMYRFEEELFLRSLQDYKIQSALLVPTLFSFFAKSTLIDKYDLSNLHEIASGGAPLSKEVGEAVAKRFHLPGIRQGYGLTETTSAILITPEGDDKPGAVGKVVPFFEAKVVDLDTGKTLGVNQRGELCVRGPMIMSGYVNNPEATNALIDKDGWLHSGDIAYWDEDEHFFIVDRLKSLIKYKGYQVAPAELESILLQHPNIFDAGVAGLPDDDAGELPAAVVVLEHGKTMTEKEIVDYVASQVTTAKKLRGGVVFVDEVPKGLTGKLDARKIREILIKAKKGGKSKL
Structure (SMILES),Potency [1],Potency [2],Potency [3],Potency [4]
CC[N+](C)(CC)CCOC(=O)C(O)(c1ccccc1)C1CCCCC1 (centres undefined),inactive,inactive,inactive,
C[C@]12CCC(=O)C=C1C=C[C@@H]1[C@@H]2CC[C@@]2(C)[C@H]1CC[C@@]21CCC(=O)O1,inactive,,,
O=S(=O)(O)c1ccc(O)cc1,inactive,inactive,inactive,
CN(C)CCOC(c1ccc(Cl)cc1)c1ccccn1 (centres undefined),14.1 µM (active),inactive,inactive,
CCN(CC)CCOc1ccc2c(c1)C(=O)c1cc(OCCN(CC)CC)ccc1-2,inactive,inactive,inactive,
CN1CCN(c2cc3c(cc2F)c(=O)c(C(=O)O)cn3-c2ccc(F)cc2)CC1,inactive,inactive,inactive,
CCc1nn(CCCN2CCN(c3cccc(Cl)c3)CC2)c(=O)n1CCOc1ccccc1,1 µM (active),inactive,,
O=C(O)CCc1nc2ccccc2[nH]1,inactive,inactive,inactive,
Cc1c[nH]c2ccccc12,inactive,inactive,inactive,
O=C(Oc1cccc2cccnc12)c1ccccc1,inactive,,,
CCN1CCN(C(=O)N[C@@H](C(=O)N[C@@H]2C(=O)N3C(C(=O)O)=C(CSc4nnnn4C)CS[C@H]23)c2ccc(O)cc2)C(=O)C1=O,inactive,,,
C=C1c2cccc(O)c2C(O)=C2C(=O)[C@]3(O)C(O)=C(C(N)=O)C(=O)[C@@H](N(C)C)[C@@H]3[C@@H](O)[C@H]12,inactive,,,
O=C1C(=O)c2ccccc2C(O)=C1C1CCC(c2ccc(Cl)cc2)CC1 (centres undefined),inactive,inactive,inactive,
CCc1cc(Cl)c(OC)c(C(=O)NC[C@@H]2CCCN2CC)c1O,2.82 µM (active),inactive,,
CCC1NC(=O)c2cc(S(N)(=O)=O)c(Cl)cc2N1 (centres undefined),inactive,,,
CCN1/C(=C/C=C/c2sc3ccccc3[n+]2CC)Sc2ccccc21,1.41 µM (active),12.8 µM (active),4.05 µM (active),
CC(=O)O[C@]1(C(C)=O)CC[C@H]2[C@@H]3C=C(Cl)C4=CC(=O)CC[C@]4(C)[C@H]3CC[C@@]21C,inactive,inactive,inactive,
CCN1CCCC(OC(=O)C(c2ccccc2)c2ccccc2)C1 (centres undefined),7.94 µM (active),,,
CCCCC(CC)CN1CN(CC(CC)CCCC)CC(C)(N)C1 (centres undefined),4.47 µM (active),,,
CCCc1ncc(C[n+]2ccccc2C)c(N)n1,inactive,inactive,inactive,
CC(=O)Nc1ccc(OC(=O)c2ccccc2OC(C)=O)cc1,inactive,inactive,inactive,
CN1CCN(c2c(F)cc3c(=O)c(C(=O)O)cn4c3c2SCC4)CC1,inactive,inactive,inactive,
CCOC(=O)C(C#N)=C(c1ccccc1)c1ccccc1,inactive,inactive,inactive,
CCCN(CCc1cccs1)[C@H]1CCc2c(O)cccc2C1,1 µM (active),inactive,,

Structure (SMILES),Potency [1],Potency [2],Potency [3],Potency [4]
CC(C)NCC(O)c1ccc2ccccc2c1 (centres undefined),inactive,inactive,,
CC(=C(CCOC(=O)C(C)C)SSC(CCOC(=O)C(C)C)=C(C)N(C=O)Cc1cnc(C)nc1N)N(C=O)Cc1cnc(C)nc1N,inactive,,,
CC(=O)OCC1=C(C(=O)O)N2C(=O)[C@@H](NC(=O)CSc3ccncc3)[C@H]2SC1,inactive,,,
CC[C@]12CCCN3CCc4c(n(c5ccccc45)C(=O)C1)[C@@H]32,0.447 µM (active),,,
Cc1cc(C)cc(OCC2CNC(=O)O2)c1 (centres undefined),inactive,inactive,inactive,
CC(C)(Cc1c[nH]c2ccccc12)NCC(O)COc1ccccc1C#N (centres undefined),2.82 µM (active),inactive,,
O=C(Nc1ccc([N+](=O)[O-])cc1)Nc1ccc([N+](=O)[O-])cc1,14.1 µM (active),inactive,inactive,
CC(C)Cc1ccc(CC(=O)O)cc1,inactive,inactive,inactive,inactive
CCCCCCCCNC(C)C(O)c1ccc(SC(C)C)cc1 (centres undefined),0.631 µM (active),inactive,14.4 µM (active),22.8 µM (active)
CCOC(=O)c1ccc(N)cc1,inactive,inactive,inactive,inactive
CC(=O)NCCCCCC(=O)O,inactive,inactive,inactive,inactive
CCN(CC)CCNC(=O)COc1ccc(OC)cc1,inactive,inactive,inactive,inactive
Nc1ccc(C(=O)NCC(=O)O)cc1,inactive,inactive,inactive,inactive
NS(=O)(=O)c1cc(C(=O)O)cc(N2CCCC2)c1Oc1ccccc1,inactive,inactive,inactive,inactive
Cc1cc(NS(=O)(=O)c2ccc(N)cc2)nc(C)n1,inactive,inactive,inactive,inactive
O=C(O)CCC(=O)Nc1ccc(S(=O)(=O)Nc2nccs2)cc1,inactive,inactive,inactive,inactive
COc1ccc2c(c1)c1c3n2CCN(C)C3=NCC1,3.98 µM (active),inactive,inactive,inactive
CC(=O)NC(=O)c1ccccc1O,inactive,inactive,inactive,inactive
NC1CCN(c2nc3c(cc2F)c(=O)c(C(=O)O)cn3-c2ccc(F)cc2F)C1 (centres undefined),inactive,inactive,inactive,inactive
CC(C)CCCC(C)N (centres undefined),inactive,inactive,inactive,inactive
Cc1cccc(C)c1NC(=O)CN1CCCCCC1,inactive,inactive,inactive,inactive
CC1CCc2c(N3CCC(O)CC3)c(F)cc3c(=O)c(C(=O)O)cn1c23 (centres undefined),inactive,inactive,inactive,inactive
OC1C(O)C(O)C(O)C(O)C1O (centres undefined),inactive,inactive,inactive,inactive
OCc1ccccn1,inactive,inactive,inactive,inactive

Structure (SMILES),Potency [1],Potency [2],Potency [3],Potency [4]
O=C(Nc1cccc(C2=NCCN2)c1)Nc1cccc(C2=NCCN2)c1,inactive,inactive,inactive,inactive
c1ccc(-c2nc[nH]c2-c2ccccc2)cc1,inactive,inactive,inactive,inactive
COc1cc(C(=S)N2CCOCC2)ccc1O,inactive,inactive,inactive,
CCc1ccc(C(=O)C(C)CN2CCCCC2)cc1 (centres undefined),inactive,inactive,inactive,inactive
CCN(CC)CCOC(=O)C1(c2ccccc2)CCCC1,inactive,inactive,inactive,inactive
N=C(N)N1CCc2ccccc2C1,inactive,inactive,inactive,inactive
FC1(F)C(F)(F)C(F)(F)C2(F)C(F)(F)C(F)(F)C(F)(F)C(F)(F)C2(F)C1(F)F (centres undefined),inactive,inactive,inactive,inactive
O=C1C(O)=C(O)C(=O)C(O)=C1O,inactive,inactive,inactive,inactive
Cc1cccc(C)c1NC(=O)CN1CCCC1,inactive,inactive,inactive,
Cc1nc(-c2ccc(Cl)cc2)oc1COC(C)(C)C(=O)O,inactive,inactive,inactive,
CC(=O)Nc1ccc(CC(=O)O)cc1,inactive,inactive,inactive,inactive
COc1ccc(CCN(C)CCCN2CCc3cc(OC)c(OC)cc3CC2=O)cc1OC,7.94 µM (active),inactive,inactive,inactive
CC(=O)OCC(=O)[C@H]1CC[C@H]2[C@@H]3CCC4=CC(=O)CC[C@]4(C)[C@H]3CC[C@]12C,inactive,inactive,inactive,inactive
Cc1ccc(S(=O)(=O)NC(=O)NC2CCCC2)cc1,inactive,inactive,inactive,inactive
CCOCCn1c(N2CCCN(C)CC2)nc2ccccc21,1 µM (active),inactive,inactive,inactive
COc1cc(NS(=O)(=O)c2ccc(N)cc2)ncn1,inactive,inactive,inactive,inactive
CC(=O)O[C@H]1C[C@@H]2CC[C@@H]3[C@H](CC[C@@]4(C)[C@H]3C[C@H]([N+]3(C)CCCCC3)[C@@H]4OC(C)=O)[C@@]2(C)C[C@@H]1N1CCCCC1,inactive,inactive,inactive,inactive
O=C(NC1CCN(CCc2c[nH]c3ccccc23)CC1)c1ccccc1,0.891 µM (active),inactive,inactive,inactive
Cc1cccc(C)c1NC(=O)c1ccccc1C(=O)O,inactive,inactive,inactive,inactive
CC(C)(C)NC[C@H](O)COc1cccc2c1CCCC2=O,inactive,inactive,inactive,
CCCCNC(=O)NS(=O)(=O)c1ccc(N)cc1,inactive,inactive,inactive,inactive
CC(C)[N+](C)(C)CC(O)COc1cccc2ccccc12 (centres undefined),inactive,inactive,inactive,inactive
COC(=O)C(c1ccccc1Cl)N1CCc2sccc2C1 (centres undefined),inactive,inactive,inactive,inactive

# — PubChem BioAssay (NCATS)
